Screening results as filed in PubChem BioAssay.
CBX7 AlphaScr – CBX7 inhibition, primary AlphaScreen; O95931; AlphaScreen His6-CBX7 / biotin-H3K27me3 peptide binding; active compounds read low; 66,000 tested, 1.1% active; normalised signal (fraction of DMSO) (test concentration not listed); in the data active = normalised signal below about 0.5
Target sequence (O95931 whole entry, looked up): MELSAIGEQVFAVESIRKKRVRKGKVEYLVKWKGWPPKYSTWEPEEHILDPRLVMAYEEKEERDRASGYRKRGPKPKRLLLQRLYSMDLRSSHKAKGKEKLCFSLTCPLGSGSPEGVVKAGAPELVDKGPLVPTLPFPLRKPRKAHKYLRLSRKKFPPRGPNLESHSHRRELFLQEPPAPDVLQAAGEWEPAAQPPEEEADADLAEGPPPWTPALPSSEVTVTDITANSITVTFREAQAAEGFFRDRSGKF
Large screens that a line does not name were inactive; ! = a repeat was not active. The full list was thinned out, with hits kept by preference.

COC(=O)CC1Oc2ccc(Cl)cc2NC1=O (stereo unspecified)	none
CC1CCN(C(=O)CN(c2cccc(C(F)(F)F)c2)S(=O)(=O)c2ccccc2)CC1	none
Clc1ccc(OCc2nc(-c3ccccn3)no2)c(Br)c1	none
CC(=O)Nc1ccc(N2C(=O)CC(NCCN3CCOCC3)C2=O)cc1 (stereo unspecified)	none
CC1CCN(CCCNC(=O)c2cnc(N3CCN(c4ncccn4)CC3)c3ccccc23)CC1	none
Cc1cc(N2CC(C)CC(C)C2)nc2ccc(NC(=O)CCC(=O)NCCN(C)C)cc12 (stereo unspecified)	none
O=C(O)c1ccc(Nc2nc(-c3ccccc3)cs2)cc1	none
CCn1cnc2cc(NCc3ccc(Cl)cc3Cl)ccc21	none
COc1ccc(OCC(O)CN2CCCCCC2)cc1 (stereo unspecified)	none
CCOC(=O)c1sc2ncnc(N3CCN(C(=O)OCC)CC3)c2c1C	none
Cn1c(=O)[nH]c(=O)c2c1nc(CN1CCOCC1)n2CCCc1ccccc1	none
COC(=O)c1c[nH]n2c(NC3CCCCCC3)c(-c3cccc(C)c3)nc12	CBX7 AlphaScr 0.438
CCC(C(=O)NCc1ccc2c(c1)OCO2)n1ncc2ccccc21 (stereo unspecified)	none
Cc1ccc(-c2nnc(Nc3cccc(O)c3)c3ccccc23)cc1	CBX7 AlphaScr 0.42
Cc1ccccc1Nc1c(-c2ccccn2)nc2ccc(Cl)cn12	none
CC1CCN(Cc2cc(Cl)c3cccnc3c2O)CC1	CBX7 AlphaScr 0
COc1ccc(-c2cc(C(F)(F)F)nc(-n3cc(Br)cn3)n2)cc1	none
Cc1cccc(C(=O)Nc2sc3c(c2C(=O)N2CCN(C)CC2)CCC(C)C3)c1 (stereo unspecified)	none
Cc1ccc(-c2csc(Nc3ccc(F)cc3)n2)cc1	none
CCOC(=O)c1cnc2ccc(C)cc2c1Nc1ccc(C)cc1	none
COc1cccc(NC(=O)CCNC(=O)Cn2ccc3ccccc3c2=O)c1	none
Cc1ccc(-n2nc(C)c(NS(=O)(=O)c3ccccc3)c2C)cc1C	none
O=C(CCc1cn(Cc2ccccc2)c2ccccc12)NCc1ccccc1Cl	CBX7 AlphaScr 0.49
COC(=O)c1c[nH]n2c(NC3CCCC3)c(-c3ccc(OC)cc3)nc12	CBX7 AlphaScr 0.11
Cc1cc2nc(Cc3cc(Br)ccc3F)c(=O)[nH]c2cc1C	none
COc1ccc(OC)c(NC(=O)c2csc3c2CCCC3)c1	none
COc1cccc(-c2nn(C)c3sc(C(=O)Nc4ccccc4N4CCN(C)CC4)cc23)c1	none
CCOc1ccc(-n2c(Cc3cc(=O)[nH]c(=O)[nH]3)nnc2SC(C)C)cc1	none
CCC(C)NC(=O)c1ccc2c(c1)N(Cc1cccc(C)c1)C(=O)CS2 (stereo unspecified)	none
Cc1ccc(Nc2c(-c3ccccc3)nc3ccc(C)cn23)cc1	none
COC(=O)c1c[nH]n2c(NC3CCCCC3)c(-c3cccc(OC)c3)nc12	none
Cc1ccccc1NC(=O)c1cnc(Nc2nc3ccccc3o2)nc1C	CBX7 AlphaScr 0.17
Cc1cccc(NC(=O)c2cccc(COc3cccc4ccccc34)c2)n1	none
CC(=O)N1CCc2cc(Br)cc(S(=O)(=O)NCCCN3CCCC3)c21	none
COc1cc(CN2CCN(Cc3ccc(Br)cc3)CC2)cc(OC)c1OC	none
Cc1nnc(Nc2cccc(O)c2)c2ccccc12	none
Cc1cccc(C)c1N(C)S(=O)(=O)c1ccc2[nH]cc(C(=O)NCc3ccccn3)c(=O)c2c1	none
Cc1nc2c(C(=O)NC3CCCC3)c[nH]n2c(=O)c1Cc1ccc(Cl)cc1	none
O=C(Nc1ccc(F)cc1)Nc1nnc(N2CCCCCC2)s1	none
COc1cccc(NC(=O)C(=O)NCCCn2ccnc2)c1	none
COc1ccccc1N1CCN(Cc2cc(Br)c(O)c3ncccc23)CC1	CBX7 AlphaScr 0.013
COCCCNC(=O)CSc1nc(-c2ccc(OC)c(OC)c2)[nH]c1-c1ccc(F)cc1	none
COc1ccc(-n2cnc3cc(NCc4nc5ccccc5n4C)ccc32)cc1	CBX7 AlphaScr 0.41
CCCCN(CC)S(=O)(=O)c1ccc2[nH]c(=O)cc(C(=O)NCCC3=CCCCC3)c2c1	none
COCc1cc(=O)[nH]c(Nc2nc(C)c3ccccc3n2)n1	none
O=C(O)c1ccc(Nc2nc(-c3ccccn3)cs2)cc1	CBX7 AlphaScr 0.18
Cc1cc(N2CCN(C)CC2)nc2ccc(NC(=O)c3ccc(C(C)(C)C)cc3)cc12	none
COc1ccc(OC)c(Nc2nc(-c3ccccn3)cs2)c1	CBX7 AlphaScr 0.38
O=C(NCc1ccccc1Cl)C1CCN(S(=O)(=O)c2cccc3cccnc23)CC1	none
CCOC(=O)c1cnc2c(C)cccc2c1Nc1ccc(C)c(C)c1	none
CCN(CC)CCCNC(=O)C1CCN(c2nc3ccc(OC)cc3s2)CC1	none
COc1ccc2c(c1)CCc1c(C(=O)N3CCN(C)CC3)noc1-2	none
O=C(O)c1ccc(Nc2nc(-c3ccncc3)cs2)cc1	none
COc1ccc(Nc2nc(-c3sc(NC(C)=O)nc3C)cs2)cc1	none
